We go through 16 compounds from PMC5540273 (PLoS ONE, 2017).

Test systems include KIT-autoinhibited; KIT; LATS1; LATS2.
Conditions in all cases: concentration: 1 μM, replicates: in singlicate; n = 1
For experiment [1], the system named is JAK1(JH2domain-pseudokinase).
Experiment [2] relates to JAK2(JH1domain-catalytic).
The subject of experiment [3] is JAK3(JH1domain-catalytic).
The next experiment has as its system T1, JNK1.
T1 construct: gene MAPK8

The next experiment has as its system T2, JNK2.
T2 construct: gene MAPK9

The test system of another experiment is T3, JNK3.
T3 construct: gene MAPK10
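Also: KINOMEscan kinase panel screen.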

For `CN(C)CCNS(=O)(=O)c1ccc(-c2ccnc3[nH]ccc23)cc1` [GSK977620], the “%Inh” value was 0% in [1]; 82% in [2]; 56% in experiment [3]; 29% with JNK1; 17% with JNK2; 15% with JNK3. In addition, the “%Inh” value in the experiment on KIT-autoinhibited amounted to 0%; in the experiment on KIT it was 9%; with LATS1, 29%; in the experiment on LATS2 it was 93%.

As for `Cc1ccc(C)c(NC(=O)Nc2ccc(C)c(-c3ccc(C(=O)Nc4ccncc4)cc3)c2)c1` [GSK1398473], the “%Inh” value in experiment [1] was 0%; in experiment [2], 0%; in experiment [3], 0%; in the experiment on JNK1 it was 15%; with JNK2, 14%; with JNK3 it was 6%. In addition, the “%Inh” value in the experiment with KIT-autoinhibited was 0%; in the experiment with KIT, 99.9%; in the experiment with LATS1 it was 3%; in the experiment on LATS2 it was 0%.

For `Fc1cc(Cl)ccc1Nc1ccnc2cc(-c3ccc(CN4CCOCC4)o3)ccc12` [GW560109], the “%Inh” value in [1] amounted to 0%; in [2], 35%; in experiment [3], 0%; in the experiment on JNK1, 29%; in the experiment with JNK2, 23%; with JNK3 it was 15%. Also, the “%Inh” value is given as 22% in the experiment on KIT-autoinhibited, 100% in the experiment with KIT, 0% in the experiment with LATS1 and 0% with LATS2.

In the case of `Nc1cccc(-c2ccc3c(N)n[nH]c3c2)c1` [GSK2193613], the “%Inh” value in [1] is 12%; in experiment [2] it was 8%; in [3], 0%; in the experiment with JNK1, 18%; with JNK2 it was 13%; in the experiment with JNK3, 3%. Further, the “%Inh” value in the experiment on KIT-autoinhibited is given as 83%; with KIT, 23%; in the experiment on LATS1, 0%; with LATS2, 27%.

Consider `COc1cccc(CC(=O)N2CCc3cc(-c4cn(C)c5ncnc(N)c45)ccc32)c1` [GSK2608899], for which the “%Inh” value in experiment [1] is on record as 0%; in [2], 0%; in experiment [3] it was 0%; in the experiment with JNK1, 4%; in the experiment with JNK2, 16%; in the experiment with JNK3, 3%. Besides, the “%Inh” value in the experiment on KIT-autoinhibited is given as 11%; with KIT it was 100%; in the experiment on LATS1 it was 0%; in the experiment with LATS2 it was 10%.

For `COc1cccc(-c2nc(-c3ccccc3)[nH]c2-c2ccncc2)c1` [SB-610250], the “%Inh” value was determined as 12% in [1]; 17% in experiment [2]; 0% in experiment [3]; 30% in the experiment with JNK1; 83% with JNK2; 90% in the experiment on JNK3. The “%Inh” value in the experiment with KIT-autoinhibited was 0%; in the experiment with KIT, 0%; in the experiment on LATS1, 45%; with LATS2, 0%.

`CN(C)c1ncnc2nc[nH]c12` [SKF-31736]: the “%Inh” value is given as 34% in experiment [1]; 0% in experiment [2]; 30% in experiment [3]; 23% with JNK1; 0% with JNK2; 0% with JNK3. In addition, the “%Inh” value in the experiment with KIT-autoinhibited is given as 19%; in the experiment with KIT it was 0%; in the experiment with LATS1 it was 0%; in the experiment with LATS2, 0%.

Turning to `O=C(Nc1n[nH]c2nc(-c3ccccc3)ccc12)C1CC1` [SB-708999], the “%Inh” value in experiment [1] is 0%; in [2], 17%; in [3], 51%; in the experiment on JNK1 it was 16%; in the experiment with JNK2, 6%; with JNK3, 6%. Besides, the “%Inh” value turned out to be 0% with KIT-autoinhibited, 8% in the experiment on KIT, 6% with LATS1 and 0% in the experiment on LATS2.

With `CN1CCN(Cc2ccc(NC(=O)Nc3ccc(N(C)c4ccnc(Nc5ccc(CS(C)(=O)=O)cc5)n4)cc3)cc2)CC1.Cl` [GW827654], the “%Inh” value in experiment [1] is 84%; in [2], 99.9%; in [3], 98.5%; in the experiment with JNK1 it was 92.7%; in the experiment on JNK2, 76%; with JNK3, 88%. In addition, the “%Inh” value in the experiment with KIT-autoinhibited was determined as 61%; with KIT it was 100%; in the experiment with LATS1 it was 20%; in the experiment with LATS2, 37%.

Regarding `O=C(Nc1n[nH]c2nc(-c3ccccc3O)ccc12)C1CC1` [SB-711880], the “%Inh” value in experiment [1] worked out at 0%; in experiment [2], 0%; in experiment [3], 0%; in the experiment on JNK1 it was 38%; with JNK2, 31%; with JNK3, 24%. In addition, the “%Inh” value in the experiment with KIT-autoinhibited was 32%; with KIT, 0%; in the experiment on LATS1, 0%; with LATS2 it was 0%.

As to `O=C1NC(=O)C(c2ccccc2Cl)=C1Nc1cccc(Cl)c1` [SB-342409], the “%Inh” value in experiment [1] is 0%; in experiment [2], 24%; in [3], 65%; in the experiment with JNK1, 19%; in the experiment on JNK2, 12%; in the experiment on JNK3 it was 3%. In addition, the “%Inh” value with KIT-autoinhibited, with KIT, in the experiment with LATS1 and in the experiment on LATS2 was 0% in each case.

On to `CC(C)(C)c1ccc(C(=O)Nc2cn3cc(-n4ccnc4)ccc3n2)cc1`, for which the “%Inh” value turned out to be 2% in [1]; 26% in [2]; 0% in [3]; 5% with JNK1; 0% in the experiment with JNK2; 0% in the experiment with JNK3. Further, the “%Inh” value in the experiment on KIT-autoinhibited was 20%; in the experiment with KIT, 98.4%; with LATS1 it was 0%; in the experiment with LATS2, 0%.

Regarding `Cc1ccc(O)cc1Nc1ccnc2ccc(C(C)(C)C)cc12` [GW856805], the “%Inh” value in [1] was 20%; in experiment [2], 64%; in [3] it was 0%; in the experiment with JNK1, 43%; in the experiment on JNK2, 29%; in the experiment with JNK3 it was 15%. In addition, the “%Inh” value in the experiment with KIT-autoinhibited is on record as 22%; in the experiment on KIT, 96.9%; in the experiment with LATS1, 0%; in the experiment with LATS2, 0%.

With `CCNC(=O)/C=C/c1n[nH]c2cc(Sc3ccccc3C(=O)NC)ccc12`, the “%Inh” value in experiment [1] came out at 0%; in experiment [2], 0%; in experiment [3] it was 18%; with JNK1 it was 15%; with JNK2 it was 4%; in the experiment with JNK3 it was 0%. The “%Inh” value in the experiment with KIT-autoinhibited worked out at 95%; in the experiment with KIT, 100%; in the experiment with LATS1, 17%; in the experiment with LATS2, 22%.

For `Nc1ncc(-c2cn[nH]c2)c2scc(-c3ccc4c(c3)CCN4C(=O)Cc3ccccc3)c12` [GSK2593067], the “%Inh” value in [1] stood at 0%; in [2], 43%; in experiment [3], 0%; in the experiment with JNK1, 13%; with JNK2, 12%; in the experiment with JNK3, 2%. The “%Inh” value is 12% with KIT-autoinhibited, 100% in the experiment with KIT, 0% in the experiment with LATS1 and 55% with LATS2.

As for `Fc1cc(Cl)ccc1Nc1ccnc2cc(-c3ccc(CN4CCSCC4)o3)ccc12` [GW560106], the “%Inh” value in [1] worked out at 0%; in [2], 0%; in [3], 0%; with JNK1, 13%; in the experiment with JNK2 it was 34%; in the experiment on JNK3, 1%. The “%Inh” value with KIT-autoinhibited was found to be 11%; in the experiment on KIT it was 100%; in the experiment with LATS1, 73%; with LATS2, 0%.
